Screening results: PubChem BioAssay, The Scripps Research Institute Molecular Screening Center
CHO-K1 Ca antag: nonselective inhibitor or artifact in parental CHO-K1 cells; inhibition, % at 3 µM; ATP-induced calcium, Fluo-8 fluorescence; actives 0.6% (n = 360,000);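 active means inhibition above a per-plate cutoff, the plate's mean sample inhibition plus 3 SD, cut at about 24% in these data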;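 further: 0% = DMSO plus EC80 ATP and 100% = DMSO alone without ATP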
CHRM1 PAM: potentiates human M1 receptor response to acetylcholine. AID 588819. activation, % at 3 µM. CHO-K1 hM1, Fluo-8 calcium fluorescence, ACh EC20; 0% = ACh EC20, 100% = maximal ACh. P11229. actives 0.088% (n = 360,000); in the data active means activation above about 19%, passing the limit was not always enough
Target sequence (P11229 whole entry, looked up): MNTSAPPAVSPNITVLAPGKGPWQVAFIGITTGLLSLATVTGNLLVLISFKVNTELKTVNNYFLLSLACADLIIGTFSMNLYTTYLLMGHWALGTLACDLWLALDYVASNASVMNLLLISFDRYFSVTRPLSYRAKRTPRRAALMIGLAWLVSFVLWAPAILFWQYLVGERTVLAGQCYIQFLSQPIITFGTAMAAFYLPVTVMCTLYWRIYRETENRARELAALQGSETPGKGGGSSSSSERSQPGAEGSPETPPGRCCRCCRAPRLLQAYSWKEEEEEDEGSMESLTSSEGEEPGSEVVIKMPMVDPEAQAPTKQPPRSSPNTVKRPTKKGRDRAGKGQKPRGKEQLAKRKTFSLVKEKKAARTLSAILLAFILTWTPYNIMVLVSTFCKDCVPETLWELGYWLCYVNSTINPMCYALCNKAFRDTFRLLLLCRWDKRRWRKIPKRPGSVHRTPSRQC
CHO-K1 Ca ag: counter-screen for M1 agonists: effect in parental CHO-K1 cells; Fluo-8 calcium fluorescence; scaled to maximal ATP response, vehicle zero; activation, % at 3 µM; actives 0.48% (n = 360,000); in the data active means activation above about 15%;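 further: untransfected CHO-K1 host cells lacking M1 receptor as counterscreen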
CHRM1 agonist: agonists of human M1 muscarinic receptor | P11229 | actives 0.33% (n = 360,000) | CHO-K1 hM1, Fluo-8 calcium fluorescence, agonist mode; 0% DMSO, 100% acetylcholine EC100 | activation, % at 3 µM;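 active means activation above the run's mean compound activation plus 3 SD, cut at about 16% in these data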;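 further: peak over basal fluorescence ratio within a 140 s kinetic read after compound addition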
M1 PAM parental: nonselective activator or artifact in parental CHO-K1 calcium assay | AID 602247 | activation, % at 3 µM | ATP EC20, Fluo-8 calcium fluorescence; 0% at ATP EC20, 100% at ATP max | actives 0.02% (n = 360,000);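 active means activation above the run cutoff, the mean activation of all test compounds plus 3 SD, cut at about 40% in these data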;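 further: peak over basal fluorescence ratio in a 140 s read after ATP addition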
M1 antag: blocks human M1 muscarinic receptor | CHO-K1 hM1, Fluo-8 calcium fluorescence, ACh EC80 antagonist | actives 1.3% (n = 360,000) | inhibition, % at 3 µM | P11229 | AID 588852;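 active means percent inhibition above its own plate's cutoff, namely the mean of that plate's compound wells plus 3 SD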;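 further: peak over basal fluorescence ratio during 140 s after agonist addition; 0% = ACh EC80 plus DMSO and 100% = DMSO alone without agonist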
Numbers without * were called inactive. Sampled rows, rich in hits. Any-hit rate of the full collection: about 2.3%.

SMILES | CHO-K1 Ca antag | CHRM1 PAM | CHO-K1 Ca ag | CHRM1 agonist | M1 PAM parental | M1 antag
Nc1ccc(C(=O)OCc2nc3ccccc3s2)cc1 | -11.8 | 6.3 | 0.8 | -4.6 | -2.6 | -5.5
O=C(COC(=O)c1c2c(nc3ccccc13)CCN(Cc1ccccc1)C2)Nc1c(F)cccc1F | 2.5 | -13.1 | 6.5 | -2.1 | 4.4 | 35.6*
Cc1ccc(Cl)cc1NC(=S)NCCCSC1CCCCC1 | 7.0 | -15.4 | 5.4 | -3.8 | -3.0 | 36.7*
Cc1ccc(S(=O)(=O)N(OCc2ccccc2)C(C)C(=O)O)cc1 (centres undefined) | -2.2 | 10.0 | 0.1 | -2.0 | 0.4 | -8.1
O=C1CC2(CCCC2)C(=O)N1c1ccc(S(=O)(=O)NCC2CC2)cc1Cl | -8.8 | 0.7 | 4.8 | -4.8 | 12.7 | -3.6
C=CCNc1nc(C(=O)OCC(=O)c2ccc(Cl)cc2)cs1 | -1.3 | -6.0 | 0.3 | -2.3 | -16.3 | 9.3
COc1ccc(N2CCN(CC(O)COC(c3ccccc3)c3ccccc3)CC2)cc1 (centres undefined) | -1.0 | -29.6 | 2.0 | -11.3 | 10.6 | 25.2
CSc1ncc(CN2CCN(C3CCCC3)C(CCO)C2)cn1 (centres undefined) | -2.1 | -18.3 | 12.9 | -6.3 | 15.5 | 33.5*
COc1ccc(CN2C[C@@H](CO)O[C@@H](n3cnc4c(NCCO)ncnc43)C2)cc1 | -4.6 | 5.7 | 0.3 | -2.2 | -3.8 | -16.2
COC(=O)c1c(NC(=O)CN2C(=O)C(=O)N(C(C)C)C2=O)sc(C)c1C | -10.0 | 12.2 | 0.4 | -4.5 | -15.1 | -5.4
O=C(CSc1nnc(COc2ccccc2Cl)o1)NC(=O)NCc1ccco1 | 14.1 | 14.2 | 0.1 | -1.2 | -15.9 | -26.8
Cc1ccc(CCNC(=O)C2CCN(S(=O)(=O)c3c(C)nn(C)c3C)CC2)cc1 | -19.2 | 9.4 | 1.1 | -5.0 | 17.9 | -10.3
Cc1c(CN2CCCCC2)c(O)n(CCCO)c(=O)c1C#N | -14.8 | -6.0 | 0.8 | 6.9 | 24.0 | 36.1*
O=C1NC[C@H](c2ccccc2)OC(=O)[C@@H](Cc2ccc(F)cc2)C/C=C\C[C@H]1CC(=O)N(CCO)Cc1ccccc1 | -5.9 | -14.4 | 11.7 | -1.8 | 2.4 | 34.1*
O=C(Cn1c(-c2ccccn2)nc2ccccc21)N/N=C/c1ccccn1 | 29.9* | -8.3 | 3.7 | 0.1 | -14.1 | 14.5
CCCCCOCC1CC(C/C(C)=N/NC(N)=O)(C(=O)OCC)C(=O)O1 (centres undefined) | -2.8 | -5.0 | 0.2 | -3.5 | 1.2 | 7.0
Cc1ccccc1NC(=O)NC(C)(C)CC(C)(C)C | -12.2 | 2.1 | 19.3* | -1.2 | 13.3 | -8.6
CCOc1ccccc1NC(=S)N1CCN(c2cccc(OC)c2)CC1 | 3.7 | 7.3 | 17.0* | 1.2 | 6.8 | -10.0
CCOc1ccc(C(=O)CCC(=O)N2CCN(c3ncccn3)CC2)cc1 | 5.5 | 10.1 | 0.4 | -4.2 | -6.3 | -4.4
CCOC(=O)N1CCN(C(=O)c2cc(COc3ccc4ncccc4c3)on2)CC1 | 24.9* | -4.5 | 4.4 | 4.0 | -12.8 | 5.2
c1ccc(Cn2c(NCc3ccco3)nc3ccccc32)cc1 | 25.1* | -11.9 | 0.9 | -6.0 | -3.2 | 16.5
CCOC(=O)N1CCC(N2CCN(C3CCCC3)C(CCO)C2)CC1 (centres undefined) | -6.0 | -35.4 | 1.5 | -13.2 | 25.9 | 46.9*
COc1cc2ccccc2cc1C(=O)N1CCCCC1 | -6.1 | 11.8 | 0.3 | -3.5 | 23.3 | -12.5
COc1ccc(NC(=O)N2c3ccc(OC)cc3C(C)=CC2(C)C)cc1 | 25.5* | 3.0 | 0.2 | -6.2 | 6.7 | 1.8
CCOC(=O)c1c2n(c3c(NCc4ccccc4)ncnc13)CCCC2 | 24.4* | 8.8 | 0.1 | -2.6 | -8.2 | -7.9
SMILES | CHO-K1 Ca antag | CHRM1 PAM | CHO-K1 Ca ag | CHRM1 agonist | M1 PAM parental | M1 antag
CCOC(=O)c1ccc(NC(=O)Nc2ccc(F)cc2)cc1 | 48.6* | -14.7 | 12.2 | 10.3 | -5.8 | 21.0*
COc1ccc(C(C(=O)NCC2CCCO2)N(C(=O)CNC(=O)c2cccs2)c2ccc(C)cc2)cc1OC (centres undefined) | -0.9 | 16.0 | 3.4 | -8.6 | 23.0 | -12.9
CN(C)CCCC1(O)c2ccccc2C=Cc2ccccc21 | 9.8 | -22.0 | 0.0 | -4.6 | -4.1 | 73.3*
Cc1c(NC(=S)NC(=O)c2ccccc2Cl)c(=O)n(-c2ccccc2)n1C | -3.1 | 28.8* | 0.3 | -4.8 | 9.4 | -2.9
CN1CCC2(CC1)N=C(c1ccc(F)cc1)C(=S)N2C(=O)c1ccc(C(C)(C)C)cc1 | 13.1 | -25.6 | 0.5 | -7.7 | -3.2 | 48.8*
CCOc1cccc(-c2c(C(=O)N/N=C/c3ccc(Br)cc3)nnn2-c2nonc2N)c1 | 1.4 | 22.2 | 1.2 | 18.9* | -5.3 | 5.6
Cc1nnc(SCc2cc(=O)[nH]c(N3CCCCC3)n2)s1 | -5.0 | 1.1 | 0.1 | -4.1 | 13.6 | -1.6
O=S(=O)(Nc1ncn[nH]1)c1ccc2ccccc2c1 | -7.4 | 0.2 | 0.1 | -1.0 | 4.2 | 4.0
COc1ccc(NS(=O)(=O)c2ccc(-c3cnc(C4CC4)o3)cc2)cc1OC | 23.3 | -11.6 | 15.5* | 1.7 | -19.1 | 34.2
CCc1cc(C(=O)Cc2ccccn2)c(O)cc1O | -5.4 | 20.1 | 6.1 | 0.3 | 5.8 | -14.4
CN(C)CCCN(Cc1ccccc1)C(=S)Nc1ccc(SC(F)F)cc1 | -11.8 | -22.1 | 5.6 | -3.9 | 19.1 | 88.5*
CN(C)CCOc1ccccc1C(C)(C)C | 2.6 | -20.0 | 0.5 | -6.2 | 12.9 | 57.4*
Cc1c(C(=O)N2CCC[C@H]2CO)oc2c(F)cccc12 | 1.7 | 9.8 | 0.0 | 0.1 | 4.4 | -6.2
N#Cc1c(F)cccc1N1CCN(Cc2ccc3c(c2)OCO3)CC1 | -14.9 | -35.5 | 1.2 | -12.0 | -20.2 | 66.1*
CC(NC(=S)Nc1cccc(C(F)(F)F)c1)C(C)(C)C (centres undefined) | 13.7 | -16.8 | 13.3 | -2.0 | -2.1 | 45.5*
CCN(CC)CCNC(=O)c1ccc(NC(=O)c2c(C)nn(-c3ccc(F)cc3)c2Cl)cc1 | -0.6 | -33.4 | 3.0 | -9.7 | 2.9 | 100.7*
S=C1NC[C@H](Cc2ccccc2)N1CCCCC1CCCCC1 | -11.8 | 2.3 | 1.1 | -3.9 | 9.3 | 4.5
COc1cc(CCCN2CCNC[C@@H]2Cc2ccc(O)cc2)cc(OC)c1OC | 0.5 | 8.9 | 0.5 | -3.2 | 10.6 | -5.7
